Reference: PubChem BioAssay AID1159580 (chemical genetic matrix, 2015)
Out of some 5,500 compounds screened, about 2,000 (36%) were called active. Roughly 18% stayed inconclusive and do not appear here. Rule as the data show it: active = normalized growth mostly below about 0.91 (no sharp cut-off); inconclusive = no clear call, values can overlap the other calls; inactive = mostly above about 0.92. Some of the results follow.

Experiment: chemical genetic growth profiling, strain panel (AID 1159580);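 also: tested at 20 µM; growth read once vehicle control cultures reached saturation at 30 °C; 1 = growth at the plate median or of vehicle wells; lower values mean less growth of the strain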
Conditions: S. cerevisiae deletion strains, growth OD

Measured: normalized growth

O=[N+]([O-])c1cc(C(F)(F)F)ccc1N1CCN(CCO)CC1
inactive: locus YAL013W, strain DEP1, stronger effect = lower value 0.995 | locus YBR229C, strain ROT2, stronger effect = lower value 0.987 | locus YDL101C, strain DUN1, stronger effect = lower value 0.989 | locus YDR150W, strain NUM1, stronger effect = lower value 1 | locus YEL061C, strain CIN8, stronger effect = lower value 0.993 | locus YGR078C, strain PAC10, stronger effect = lower value 0.977 | locus YHR030C, strain SLT2, stronger effect = lower value 0.953 | locus YHR087W, strain rtc3, stronger effect = lower value 1.03 | locus YJL187C, strain SWE1, stronger effect = lower value 1 | locus YJR043C, strain POL32, stronger effect = lower value 0.991 | locus YJR075W, strain HOC1, stronger effect = lower value 0.986 | locus YLR039C, strain RIC1, stronger effect = lower value 0.978 | locus YLR058C, strain SHM2 (second series), stronger effect = lower value 0.982 | locus YLR085C, strain ARP6, stronger effect = lower value 0.981 | locus YLR262C, strain YPT6, stronger effect = lower value 0.97 | locus YML094W, strain GIM5, stronger effect = lower value 0.992 | locus YMR219W, strain ESC1, stronger effect = lower value 0.997 | locus YMR263W, strain SAP30, stronger effect = lower value 0.937 | locus YNL153C, strain GIM3, stronger effect = lower value 0.99 | locus YNL298W, strain CLA4 (second series), stronger effect = lower value 0.941 | locus YNL322C, strain KRE1, stronger effect = lower value 0.982 | locus YNR030W, strain Alg12, stronger effect = lower value 0.943 | locus YOL006C, strain TOP1, stronger effect = lower value 0.941 | locus YPL055C, strain LGE1, stronger effect = lower value 1.03 | locus YPL241C, strain CIN2, stronger effect = lower value 0.974 | locus YPR135W, strain CTF4, stronger effect = lower value 0.893
